We go through 82 molecules from PubChem BioAssay AID651958 (The Scripps Research Institute Molecular Screening Center, 2012).

Structures are written as SMILES. About 2,000 (0.54%) of roughly 370,000 compounds were called active. Only a selection was taken, and actives are over-represented in it overall. A number with no mark means an inactive call. Cut-off read from the data, not from the text of the source: active = inhibition above about 30%; inactive = the rest.

In this assay the test system is Crimean-Congo hemorrhagic fever virus L polyprotein viral ovarian tumor (vOTU) protease domain. As to the kind of experiment: CCHFV vOTU protease inhibitors, primary screen, biochemical, Pep-AMC substrate, fluorescence (AID 651958). Note: 0% = vehicle wells with enzyme and 100% = no enzyme wells. Conditions: at 11.5 µM, active compounds read high.
For orientation: inhibition means the relative decrease from the control value, in per cent. Regarding `COCCNC(=O)C1C(=O)Nc2ccccc2C(=O)N1c1ccc2c(c1)OCCO2` (configuration not stated), the inhibition is 26.3%.
For the molecule `CCOC(=O)[C@]12CCC=C1N(Cc1ccco1)C(=O)[C@H](CC(=O)NCc1cccc(C(F)(F)F)c1)C2`, the inhibition is 15.5%.
In the case of `COc1ccc(S(=O)(=O)N(C)C[C@H]2OCc3cnnn3CCCC(=O)N([C@H](C)CO)C[C@H]2C)cc1`, the inhibition was -4.66%.
In the case of `COC(=O)C1=C(c2cc3ccccc3s2)C[C@@H]2CC[C@H]1N2C(=O)NCCO`, the inhibition is -0.84%.
In the case of `CCOC(=O)N1CCC(NC(=O)Cc2cn(C)c3ccccc23)CC1`, the inhibition is 3.03%.
In the case of `O=C(NCCc1ccc(Cl)cc1Cl)c1cc([N+](=O)[O-])c[nH]c1=O`, the inhibition is 30.7% (active).
With `Cc1ccc(OCc2nnc(SC/C=C/c3ccccc3)n2Cc2ccco2)cc1`, the inhibition is 31.9% (active).
As for `Cc1ccc(S(=O)(=O)NC(C(=O)N2CCOCCOCCOCCOCC2)c2ccccc2)cc1` (configuration not stated), the inhibition is -5.21%.
The result for `COc1ccc(S(=O)(=O)/N=C2\C=C(NS(=O)(=O)c3ccccc3)C(=O)c3ccccc32)cc1` reads 65% (active); that for `COC(=O)[C@]12C[C@H](CC(=O)NCc3ccccc3)C(=O)N(CCC3=CCCCC3)C1=C[C@H](C(C)C)O[C@@H]2C1CC1`, 23.1%.
For the molecule `COc1ccc(CN2C(CC(=O)Nc3cccnc3)c3ccc(C(F)(F)F)cc3S2(=O)=O)cc1` (configuration not stated), the inhibition was 1.05%.
Regarding `Cc1cc2nc(SCCN3CCOCC3)[nH]c2cc1C`, the inhibition is 3.87%.
The result for `NCCN1CCN2C(=O)CN(C(=O)c3ccccc3)CC12` (configuration not stated) reads 12.1%.
On to `OCc1nc(CO)n(Cc2ccccc2)n1`, for which the inhibition is -7.04%.
Turning to `COc1ccc(CNS(=O)(=O)c2cc3c4c(c2)CCN4C(=O)CC3)cc1`, the inhibition is 9.3%.
With `CN1CCN(Cc2nc3cc(NC(=O)COc4ccc([N+](=O)[O-])cc4)ccc3n2C)CC1`, the inhibition is 33.6% (active).
For `CC(C)Oc1ccc(CN2CCC2(C)C(=O)NCc2ccc(C(F)(F)F)cc2)cc1` (configuration not stated), the inhibition was 35.6% (active).
Turning to `CN(CC(=O)NCC(c1ccccc1)N1CCCC1)S(=O)(=O)c1ccc(Cl)cc1` (configuration not stated), the inhibition is -5.38%.
In the case of `CCCNC(=O)C1(C)CCN(C(=O)c2cc(F)ccc2C)C1` (configuration not stated), the inhibition was 6.2%.
For `Cc1ccc(NC(=O)c2nc[nH]c2C(=O)N[C@@H](CCCCNC(=O)OC(C)(C)C)C(=O)OC(C)(C)C)cc1`, the inhibition was 27.1%.
`Cc1oc2c(F)c(F)c(F)c(F)c2c1S(=O)(=O)Nc1cccc(C(F)(F)F)c1`: the inhibition is 43.8% (active).
As for `COc1ccc(N2CCN(C3CCCCC3NS(=O)(=O)c3ccccc3)CC2)cc1` (configuration not stated), the inhibition was 19.5%.
For the molecule `Cc1cc(C)c(S(=O)(=O)NN=C2c3ccccc3[C@H]3Cc4csc[n+]4[C@@H]23)c(C)c1`, the inhibition was 82.8% (active).
For `CC(=O)N(C1=C(Cl)C(=O)c2ccccc2C1=O)c1ccc(C(=O)O)cc1`, the inhibition is 99.3% (active).
Take `Cc1noc(C)c1C(=O)OCC(=O)N1CCN(S(=O)(=O)c2ccc3ccccc3c2)CC1`: the inhibition is 4.27%.
The result for `CC1CCCN(CC(O)COc2ccc3c(c2)OCO3)C1` (configuration not stated) reads 9.88%; that for `Cc1ccc(CSc2nc(-c3ccccc3)c(C#N)c(=O)[nH]2)cc1`, 39.9% (active); that for `COc1cc(OC)cc(C(=O)NCCN2CCC3(CC2)C(=O)NCN3c2ccccc2)c1`, -10.2%.
For `CCC(C)(C(=O)NC1CCCC1)N(C(=O)CNC(C)=O)c1ccc(C)cc1` (configuration not stated), the inhibition was 7.89%.
With `COc1ccc(C(=O)COC(=O)c2ccc([N+](=O)[O-])s2)cc1OC`, the inhibition is 34.1% (active).
Regarding `COc1ccc(CN2C(=O)C(CC(=O)NCc3cccc4ccccc34)CC(C(=O)N3CCOCC3)=C2C)cc1` (configuration not stated), the inhibition is 7.84%.
As to `O=C(COc1ccc(Cl)cc1)N1CCN(S(=O)(=O)c2ccc(Cl)cc2)CC1`, the inhibition is 9.84%.
Turning to `COc1ccc(Br)cc1S(=O)(=O)N1CCN=C1C`, the inhibition is -6.47%.
Turning to `CN1CCc2c(sc3c2c(NCc2ccco2)nc2nnnn23)C1`, the inhibition was -25.3%.
On to `CCN(N=Nc1nonc1OC)c1nonc1OC`, for which the inhibition is -2.47%.
For `O=C1Nc2ccccc2-n2nnnc2C1N1CCN(c2cccc(C(F)(F)F)n2)CC1` (configuration not stated), the inhibition was 32.5% (active).
As for `CC(C)(C)NC(=O)C(c1ccco1)N(Cc1ccc2c(c1)OCO2)C(=O)Cn1nnc2ccccc21` (configuration not stated), the inhibition is 5.93%.
The result for `CSc1ccccc1NC(=O)CN(C)CC(=O)Nc1cccc(Br)c1` reads 0.92%.
The result for `O=C(Nc1cccc(S(=O)(=O)N2CCCCC2)c1)c1cncc(Br)c1` reads 17.5%; that for `CCc1ccc(OCC(=O)NCC(c2ccc(Cl)cc2)N2CCCCC2)cc1` (configuration not stated), 31% (active).
The result for `CCCn1nc(Oc2nc(NC(C)C)nc(N(C)C)n2)ccc1=O` reads -1.37%.
For `O=C(NCc1ccc(F)cc1)c1cc(C2CCCCN2C(=O)c2ccccn2)on1` (configuration not stated), the inhibition is 11.8%.
For `CC(C)c1ccc(O)c(CN2CCN(c3ccccc3)CC2)c1`, the inhibition is -12.4%.
The result for `Oc1ccc(N=Cc2sc3ccccc3c2Cl)cc1` reads 97.4% (active).
Regarding `Cc1cc(Cl)c(S(=O)(=O)NCc2cccnc2)cc1OCC(N)=O`, the inhibition was -2.02%.
As for `N#Cc1cccc(CSc2nnc(CCCO)n2-c2ccccc2)c1`, the inhibition was -2.93%.
Take `Cc1ccc(S(=O)(=O)N2CCC(=O)N([C@H](COCc3ccccc3)C(C)C)CC2)cc1`: the inhibition was 3.62%.
The result for `COc1ccccc1C(=O)NCCC(=O)NN1C(=O)NC2(CCCCC2)C1=O` reads -3.82%; that for `COc1c(F)c(F)c(-c2csc(N)n2)c(F)c1F`, -1.03%.
The result for `CC(C)(C)NC(=O)CN(C(=O)c1csnn1)c1ccccc1-c1ccccc1` reads -7.68%.
As to `Cc1nnc(NC(=O)Cn2c(=O)sc3ccccc32)s1`, the inhibition is -3.29%.
As to `Cc1ccc(NC(=O)COC(=O)C2C3CC4OC(=O)C2C4C3)cc1Cl` (configuration not stated), the inhibition is 6.39%.
As for `CCCCNC(=O)C[C@@H]1C[C@@]2(C(=O)OC)CC(C)(C)CC=C2N(Cc2ccco2)C1=O`, the inhibition is 4.7%.
As to `CC(=O)Nc1ccc(C(=O)NNC(=O)CCCCC(=O)NNC(=O)c2ccc(NC(C)=O)cc2)cc1`, the inhibition is 2.99%.
Turning to `CCOc1ccc(CNC(=O)C2CC(=O)N(C3CCCC3)C2)cc1OC` (configuration not stated), the inhibition is 4.25%.
The result for `COC(=O)C1=CN(c2c(C)cc(C)cc2C)C(N)=C(C#N)C1c1cccc(F)c1` (configuration not stated) reads 4.61%.
For `COC(=O)[C@]12C[C@H](CC(=O)NCc3ccccc3)C(=O)N(CCC3=CCCCC3)C1=C[C@H](C(C)(C)C)O[C@@H]2C`, the inhibition is 24.8%.
For the molecule `Cc1ccc(C)c(NS(=O)(=O)c2ccc(OCC(=O)NCc3cccnc3)cc2)c1`, the inhibition is 7.43%.
The result for `O=C(N[C@@H]1C/C=C\C[C@@H](CC(=O)N(CCO)Cc2ccccc2)C(=O)N[C@H](Cc2ccccc2)COC1=O)OCC1c2ccccc2-c2ccccc21` reads 0.7%.
For `O=C1[C@@H](c2ccccc2)[C@@H](c2ccccc2)N1c1ccccc1`, the inhibition was -7.47%.
For `Cc1ccccc1CN1CCN(C(=O)c2cccc(F)c2)CC1`, the inhibition is 6.94%.
On to `Cn1c(CN2CCOCC2)nc2cc(NC(=O)c3ccc(Cl)cc3)ccc21`, for which the inhibition is -1.05%.
For the molecule `O=C(c1ccc(N2CCCC2=O)cc1)N1CCN(c2ccc(C(F)(F)F)cc2[N+](=O)[O-])CC1`, the inhibition is 3.99%.
As for `CCNC(=S)N1CCN(S(=O)(=O)c2ccc(Cl)s2)CC1`, the inhibition was 11.2%.
Turning to `O=C(NCc1ccccn1)C1CCN(S(=O)(=O)c2ccc(Br)cc2)CC1`, the inhibition is -7.95%.
The result for `Cc1ccc(C23CC4CC(CC(C(=O)NCC(=O)O)(C4)C2)C3)cc1` reads 12.6%; that for `COc1ccc(S(=O)(=O)NC(C)C(=O)N2CCCCCC2)cc1` (configuration not stated), -2.68%.
As to `CC(=O)c1c(N)n(C)c(=O)n(C)c1=O`, the inhibition is 5.25%.
As for `O=C(COC(=O)/C=C/c1ccc(S(=O)(=O)N2CCCCCC2)cc1)NCc1ccccc1Cl`, the inhibition is -8.91%.
In the case of `COC(=O)C1=C(Nc2ccc(C)cc2)C=C(C)C(C(=O)OC)C1c1ccc(F)cc1` (configuration not stated), the inhibition is 15.8%.
Consider `O=C(OCC(=O)c1cccs1)c1ccc([N+](=O)[O-])o1`, for which the inhibition was 31.4% (active).
Turning to `Cc1cc(=O)[nH]c(SCC(=O)Nc2ccc(Cl)cc2C)n1`, the inhibition is -2.3%.
For the molecule `CCN(CC(=O)Nc1ccccc1C(F)(F)F)C(=O)CSCc1c(C)noc1C`, the inhibition was -9.14%.
Take `COC(=O)C[C@H]1C[C@@H]2c3cc(NC(=O)Nc4ccccc4)ccc3O[C@@H]2[C@@H](CO)O1`: the inhibition was -2.2%.
In the case of `O=C(NC1CC1)C1=C[C@H](c2coc3ccccc3c2=O)C[C@H](OCCCCO)O1`, the inhibition is -2.05%.
With `COc1ccccc1C1CC(=O)n2c(nc(-c3ccccc3)c2-c2ccccc2)S1` (configuration not stated), the inhibition is -11.5%.
The result for `O=C(COc1ccc(Cl)cc1)N1CCN(c2cccc(C(F)(F)F)c2)CC1` reads 32.4% (active); that for `CN1CCN(S(=O)(=O)c2cccc(C(=O)Nc3sccc3C#N)c2)CC1`, -2.97%.
In the case of `COc1cccc(CNC(=O)COC(=O)CN2C(=O)NC3(CCCCC3C)C2=O)c1` (configuration not stated), the inhibition was -7.15%.
Take `NC1=CC(=O)C(=O)c2cccnc21`: the inhibition is 104% (active).
Take `CC1CCCCC12NC(=O)N(CC(=O)OCC(=O)NCc1ccc(F)cc1)C2=O` (configuration not stated): the inhibition was 34.9% (active).
The result for `COc1cccc(NC(=O)CS(=O)(=O)c2cn(CC(=O)N3CCOCC3)c3ccccc23)c1` reads 6.34%.
